Test results taken from the supplement of paper PMC6555819.

Legend:
Assay in all cases: PBM binding z-score (relative to random genomic background probes); higher = stronger binding; sequences stand for … in GC…GCGATTGACAGCGTAGAATGAAGG
[1] = tested on: FXR:RXRa (NR concentration 270 nM, RXRa partner concentration 90 nM)
How it was run: (§1)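 Antibodies against each partner of ligand-free nuclear receptor dimers (one per run) detected binding on custom Agilent 4×180K protein-binding microarrays after 1 h incubation. The double-stranded probes had 34-nt variable regions carrying direct-repeat seeds, single-nucleotide variants, half-site ablations and random human genomic background sequences. Binding z-scores, from regression-normalized fluorescence, use the random background probes as reference.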

[2] = tested on: LXRa:RXRa (NR concentration 270 nM, RXRa partner concentration 90 nM)
How it was run: as §1

[3] = tested on: LXRa homodimer (NR concentration 270 nM)
How it was run: as §1

[4] = tested on: LXRb:RXRa (NR concentration 270 nM, RXRa partner concentration 90 nM)
How it was run: as §1

[5] = tested on: LXRb homodimer (NR concentration 270 nM)
How it was run: as §1

[6] = tested on: PPARa:RXRa (NR concentration 270 nM, RXRa partner concentration 90 nM)
How it was run: as §1

[7] = tested on: PPARg:RXRa (NR concentration 180 nM, RXRa partner concentration 90 nM)
How it was run: as §1

[8] = tested on: PPARg:RXRa 270nM:90nM, anti-RXR (NR concentration 270 nM, RXRa partner concentration 90 nM)
How it was run: as §1

[9] = tested on: PPARg:RXRa 30nM:10nM, anti-RXR (NR concentration 30 nM, RXRa partner concentration 10 nM)
How it was run: as §1

[10] = tested on: PPARg:RXRa 90nM:30nM, anti-RXR (NR concentration 90 nM, RXRa partner concentration 30 nM)
How it was run: as §1

[11] = tested on: PPARg:RXRa DBDmut IVT, anti-RXR (DBD mutation: RXRa K156A/R161A, NR concentration 270 nM, RXRa partner concentration 90 nM)
How it was run: as §1

[12] = tested on: PPARg:RXRa IVT, anti-PPARg (NR concentration 270 nM, RXRa partner concentration 90 nM)
How it was run: as §1

[13] = tested on: PPARg DBDmut:RXRa IVT, anti-PPARg (DBD mutation: PPARg1 K132A/R137A, NR concentration 270 nM, RXRa partner concentration 90 nM)
How it was run: as §1

[14] = tested on: PPARg DBDmut IVT, anti-PPARg (DBD mutation: PPARg1 K132A/R137A, NR concentration 270 nM)
How it was run: as §1

[15] = tested on: PPARg homodimer (NR concentration 180 nM)
How it was run: as §1

[16] = tested on: PXR:RXRa (NR concentration 270 nM, RXRa partner concentration 90 nM)
How it was run: as §1

[17] = tested on: PXR homodimer (NR concentration 270 nM)
How it was run: as §1

[18] = tested on: RARa:RXR (NR concentration 270 nM, RXRa partner concentration 90 nM)
How it was run: as §1

[19] = tested on: RARa homodimer (NR concentration 270 nM)
How it was run: as §1

[20] = tested on: RARb:RXRa (NR concentration 270 nM, RXRa partner concentration 90 nM)
How it was run: as §1

| Sequence | PBM binding z-score [1] | PBM binding z-score [2] | PBM binding z-score [3] | PBM binding z-score [4] | PBM binding z-score [5] | PBM binding z-score [6] | PBM binding z-score [7] | PBM binding z-score [8] | PBM binding z-score [9] | PBM binding z-score [10] | PBM binding z-score [11] | PBM binding z-score [12] | PBM binding z-score [13] | PBM binding z-score [14] | PBM binding z-score [15] | PBM binding z-score [16] | PBM binding z-score [17] | PBM binding z-score [18] | PBM binding z-score [19] | PBM binding z-score [20] |
| --- | --- | --- | --- | --- | --- | --- | --- | --- | --- | --- | --- | --- | --- | --- | --- | --- | --- | --- | --- | --- |
| AAATGTAGGTTAGCTGGGGTCATTCAGACTAGGC | 4.53 | 5.93 | 3.17 | 4.82 | 0.888 | 5.67 | 6.42 | 5.77 | 3.31 | 5.16 | 7.19 | 7.11 | 4.54 | 3.23 | 3.17 | 6.55 | 4.04 | 6.04 | 0.836 | 3.28 |
| TCATATAGGTAAATGCTAGGTGAAAGTGCGATCT | 1.14 | 1.17 | 0.315 | 0.829 | 0.24 | 1.87 | 1.89 | 3.48 | 3.99 | 3.81 | 4.06 | 3.13 | 0.822 | 0.878 | 1.41 | 0.653 | 0.401 | 1.12 | 1.15 | 0.649 |
| CGTCCAAGGTCATAGAAGGTCAGTGAAGACAGAT | 7.45 | 7.22 | 4.12 | 5.81 | 0.783 | 5.53 | 5.05 | 5.64 | 2.37 | 4.36 | 3.2 | 4.17 | 0.653 | 0.867 | 2.94 | 6.39 | 3.15 | 5.72 | 1.77 | 5.41 |
| AGCATGAGGTTATACGTAGATCAGGGAAGAAAGT | 1.93 | 1.8 | 0.246 | 1.47 | 0.257 | 2.43 | 0.933 | 0.729 | 0.259 | 0.586 | 0.656 | 0.149 | 0.86 | 0.438 | 0.658 | 0.995 | 0.948 | 1.38 | 0.699 | 1.46 |
| GCAGACAGGTGAAACGCAGGCAACTCAGGGTGGC | -0.553 | -0.232 | -0.806 | -0.499 | -1.09 | 0.513 | 0.448 | -0.314 | -0.566 | -0.565 | 0.648 | 0.278 | -0.31 | -0.728 | -0.411 | -0.21 | -0.499 | 0.0177 | -0.602 | 0.594 |
| ACTATTAGTTGAGTTAGGGCAACCGATACGACGC | -0.00299 | -0.201 | 0.321 | -0.189 | 0.544 | -0.0901 | 0.832 | 0.293 | 0.372 | 0.303 | -0.0972 | 0.498 | 1.2 | 0.707 | 0.995 | 0.111 | 0.462 | -0.0618 | 1.3 | 0.797 |
| ACTAGCAGGCCAAGTTTGGGTCACTCACACAAAG | 0.272 | 0.288 | -0.0849 | 0.693 | -0.282 | 1.41 | 0.507 | 0.233 | -0.397 | -0.0603 | 0.874 | 1.38 | -1.02 | 0.437 | 0.553 | 0.973 | 0.229 | 1.62 | -0.272 | 2.06 |
| CCGACTGGGGCAAAGGTTGCCATACTCAGTACGA | -0.0811 | -0.081 | -0.3 | 0.302 | -1.06 | 4.05 | 9.16 | 7.89 | 7.65 | 8.16 | 4.21 | 4.73 | -0.511 | -0.658 | 0.733 | 0.388 | -0.135 | 1.14 | -0.228 | 1.03 |
| TATTGTAGATCAACAGGAGGTTAAGAAAGATCGA | 0.217 | 1.55 | 0.577 | 1.03 | 0.546 | 1.46 | 0.641 | 0.531 | 0.596 | 0.68 | 0.634 | 1.7 | 1.31 | 1.13 | 0.72 | 0.93 | 0.0451 | 0.904 | 0.431 | 0.665 |
| CAAACTAGGTCACCGGAAGGTCAATGTCCGCATG | 5.97 | 5.52 | 3.83 | 4.64 | 1.09 | 6.05 | 9.44 | 7.81 | 5.6 | 7.57 | 8.58 | 8.99 | 1.98 | 1.35 | 6.39 | 5.65 | 1.15 | 6.94 | 1.41 | 5.25 |
| CCTAGCAGGCCAGGGGCACTCAAGCATTTCGCTT | -0.742 | -0.659 | -0.647 | -0.578 | -1.19 | -0.331 | -0.281 | -0.0349 | -0.949 | -0.765 | 0.0628 | -0.609 | -1.68 | -1.6 | -1.02 | -0.801 | -0.66 | -0.684 | -1.15 | 0.377 |
| TTACCAAGGTGAAAGGTCGTCGATGCACGCCTTG | 3.2 | 3.29 | 0.0373 | 2.77 | -0.541 | 5.6 | 9.29 | 8.47 | 7.23 | 9 | 2.84 | 5.42 | 0.568 | 0.68 | 1.99 | 4.17 | -0.076 | 6.52 | -0.215 | 3.27 |
| ATCTCTAGTTAAAGATAGTTCAGTGAATGCAAAT | 0.285 | 1.29 | 0.86 | 0.823 | 0.612 | 0.58 | 0.585 | 0.484 | 0.404 | 0.51 | -0.115 | 0.245 | 0.633 | 1.63 | 0.523 | 0.98 | 1.18 | 1.1 | 1.54 | 0.647 |
| CGAACTAGGTCATTGACAGGAGAGTGAATAGTAA | 4.67 | 2.65 | 0.0352 | 1.64 | -0.158 | 4.89 | 7.41 | 6.44 | 3.96 | 5.77 | 7.92 | 8.28 | 2.36 | 3.6 | 1.32 | 1.04 | 0.0101 | 1.99 | 0.473 | 3.65 |
